Test systems include ACVR2B; ACVRL1; ADCK4; AKT1; AKT2; AKT3; ALK(C1156Y); ALK(L1196M); ALK.
Settings in all cases: Compound Concentration (nM):1000
The subject of the next test is T1, ADCK3.
T1 construct: gene CABC1
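Further: KINOMEscan scanMAX binding as percent activity remaining versus control; lower means stronger binding.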

For `CCc1ccc(Oc2nccc(-c3c(-c4ccc(F)cc4)ncn3C3CCNCC3)n2)cc1` [SB-242719], the “Percent Control” value in the test on ACVR2B is 100%; in the test with ACVRL1, 97%; in the test on ADCK3 it was 100%; with ADCK4, 100%; in the test on AKT1, 88%; with AKT2, 100%. The “Percent Control” value with AKT3 is listed as 100%; in the test on ALK(C1156Y) it was 100%; in the test with ALK(L1196M) it was 98%; with ALK it was 96%.
On to `Cl.c1ccc(Cc2nc3ccc(Nc4ncnc5ccccc45)cc3[nH]2)cc1` [GR269666A], for which the “Percent Control” value was 100% in the test with ACVR2B; 89% in the test on ACVRL1; 100% with ADCK3; 100% with ADCK4; 93% in the test on AKT1; 100% in the test on AKT2. Also, the “Percent Control” value is 100% in the test with AKT3, 95% in the test on ALK(C1156Y), 100% with ALK(L1196M) and 99% in the test on ALK.
Regarding `O=C1Nc2ccc(C(=O)c3ccco3)cc2C1=Cc1cc(Cl)c(O)c(Cl)c1` [GW406108X], the “Percent Control” value in the test on ACVR2B was 86%; in the test with ACVRL1 it was 100%; in the test on ADCK3, 90%; with ADCK4, 99%; with AKT1, 100%; in the test on AKT2, 100%. In addition, the “Percent Control” value with AKT3 stood at 100%; with ALK(C1156Y) it was 76%; with ALK(L1196M) it was 86%; in the test with ALK, 89%.
Consider `Cl.O=S1CCN(Cc2ccc(-c3ccc4ncnc(Nc5ccc(OCc6ccccc6)c(F)c5)c4c3)o2)CC1` [GW576924A], for which the “Percent Control” value is 100% in the test with ACVR2B; 94% in the test on ACVRL1; 100% in the test with ADCK3; 100% in the test with ADCK4; 100% in the test on AKT1; 100% in the test with AKT2. The “Percent Control” value in the test on AKT3, with ALK(C1156Y), in the test with ALK(L1196M) and with ALK was 100% throughout.
For the compound `COC(=O)Nc1nc2ccc(Oc3ccc(NC(=O)Nc4cc(C(F)(F)F)ccc4F)cc3)cc2s1.Cl` [GW693917A], the “Percent Control” value in the test on ACVR2B is 100%; in the test with ACVRL1 it was 65%; with ADCK3, 100%; with ADCK4, 75%; in the test on AKT1 it was 84%; in the test on AKT2, 100%. In addition, the “Percent Control” value in the test on AKT3 was 100%; in the test on ALK(C1156Y), 89%; with ALK(L1196M), 87%; with ALK, 100%.
As for `CC(C)COC(=O)c1ccc2c(c1)/C(=C/Nc1ccc(S(N)(=O)=O)cc1)C(=O)N2` [GW416981X], the “Percent Control” value in the test on ACVR2B, in the test with ACVRL1, in the test with ADCK3, in the test with ADCK4, with AKT1 and in the test on AKT2 was 100% throughout. Besides, the “Percent Control” value in the test on AKT3 is 100%; with ALK(C1156Y) it was 93%; in the test with ALK(L1196M) it was 94%; in the test with ALK it was 100%.
`COc1ccc2cc(-c3c(-c4ccncc4)nc(-c4ccc(S(C)(=O)=O)cc4C)n3C)ccc2c1` [SB-633825]: the “Percent Control” value was 84% with ACVR2B; 100% in the test with ACVRL1; 100% in the test on ADCK3; 80% with ADCK4; 100% in the test with AKT1; 94% in the test on AKT2. Also, the “Percent Control” value in the test with AKT3 amounted to 100%; in the test on ALK(C1156Y) it was 70%; with ALK(L1196M), 73%; with ALK it was 58%.
Take `COc1cc(C=NNc2ncnc3c2cnn3-c2ccccc2)ccc1O` [GW513184X]: the “Percent Control” value with ACVR2B was 82%; with ACVRL1, 67%; in the test on ADCK3, 95%; in the test on ADCK4 it was 0%; in the test on AKT1 it was 100%; in the test with AKT2 it was 100%. For the same compound, the “Percent Control” value in the test with AKT3, in the test on ALK(C1156Y), in the test with ALK(L1196M) and in the test with ALK was 100% throughout.
Regarding `COc1cc2ncnc(Nc3ccc4c(cnn4Cc4ccccc4)c3)c2cc1OC.Cl` [GW282449A], the “Percent Control” value is 100% in the test with ACVR2B; 97% with ACVRL1; 100% in the test with ADCK3; 100% with ADCK4; 100% with AKT1; 100% in the test on AKT2. Further, the “Percent Control” value in the test with AKT3 came to 100%; in the test with ALK(C1156Y), 96%; in the test on ALK(L1196M), 100%; with ALK, 93%.
Regarding `CC1=C(C(=O)Nc2ccc3[nH]ncc3c2)C(c2ccc(Cl)c(Cl)c2)CC(=O)N1` (centres unmarked) [GSK299115A], the “Percent Control” value was 69% in the test on ACVR2B; 100% with ACVRL1; 99% in the test with ADCK3; 92% in the test on ADCK4; 100% in the test with AKT1; 100% with AKT2. The “Percent Control” value came out at 100% with AKT3, 100% in the test on ALK(C1156Y), 100% with ALK(L1196M) and 77% in the test on ALK.
`Cc1cc(O)cc(C)c1/C=C/c1cncc(C(N)=O)c1` [GW435821X]: the “Percent Control” value with ACVR2B is 7.1%; with ACVRL1, 2.6%; in the test with ADCK3, 100%; in the test on ADCK4, 100%; with AKT1, 96%; with AKT2 it was 100%. For the same compound, the “Percent Control” value in the test on AKT3 stood at 100%; in the test with ALK(C1156Y), 96%; in the test on ALK(L1196M), 88%; in the test with ALK, 100%.
`Nc1ncnc2occ(-c3ccc(NC(=O)Nc4cc(C(F)(F)F)ccc4F)cc3)c12` [GW770249X]: the “Percent Control” value with ACVR2B, in the test with ACVRL1, with ADCK3, with ADCK4, in the test with AKT1 and in the test with AKT2 was 100% in each case. Further, the “Percent Control” value in the test with AKT3 is listed as 100%; in the test with ALK(C1156Y), 41%; in the test on ALK(L1196M) it was 74%; in the test on ALK it was 36%.
Regarding `COc1cc2ncn(-c3cc(O[C@H](C)c4ccccc4Cl)c(C(N)=O)s3)c2cc1OC` [GSK237701A], the “Percent Control” value is 100% with ACVR2B; 100% in the test on ACVRL1; 100% in the test with ADCK3; 83% in the test with ADCK4; 100% in the test with AKT1; 88% in the test on AKT2. For the same compound, the “Percent Control” value in the test with AKT3 is reported as 100%; in the test on ALK(C1156Y) it was 100%; in the test with ALK(L1196M), 94%; in the test with ALK, 79%.
Regarding `CN(C)c1cc2c(Nc3ccc4c(cnn4Cc4ccccc4)c3)ncnc2cn1` [GW282974X], the “Percent Control” value in the test on ACVR2B was 100%; in the test on ACVRL1, 87%; with ADCK3 it was 98%; in the test on ADCK4, 100%; in the test on AKT1, 79%; in the test with AKT2 it was 100%. Moreover, the “Percent Control” value was determined as 100% in the test with AKT3, 97% in the test with ALK(C1156Y), 94% in the test with ALK(L1196M) and 100% in the test with ALK.
Consider `NS(=O)(=O)c1ccc(N/N=C2\C(=O)Nc3ccc(C(=O)NCCc4c[nH]cn4)cc32)cc1` [GW300660X], for which the “Percent Control” value in the test on ACVR2B, with ACVRL1, with ADCK3, in the test on ADCK4, with AKT1 and in the test on AKT2 was 100% each time. In addition, the “Percent Control” value came to 100% in the test on AKT3, 92% with ALK(C1156Y), 91% in the test on ALK(L1196M) and 100% in the test with ALK.
As for `COc1ccccc1-c1cc(/C=C2\C(=O)Nc3ncc(Br)cc32)cc(Br)c1O` [GW442130X], the “Percent Control” value was 100% in the test with ACVR2B; 95% with ACVRL1; 100% in the test on ADCK3; 100% with ADCK4; 93% in the test on AKT1; 100% in the test on AKT2. For the same compound, the “Percent Control” value in the test with AKT3, with ALK(C1156Y), in the test with ALK(L1196M) and in the test on ALK was 100% throughout.
Take `NS(=O)(=O)c1ccc(N/N=C2\C(=O)Nc3ccc(Cl)cc32)cc1` [GW280670X]: the “Percent Control” value with ACVR2B, in the test with ACVRL1, in the test on ADCK3, in the test with ADCK4, in the test on AKT1 and in the test with AKT2 was 100% in each case. The “Percent Control” value with AKT3, in the test with ALK(C1156Y), in the test on ALK(L1196M) and in the test with ALK was 100% in each case.
In the case of `NS(=O)(=O)c1ccc(N/N=C2\C(=O)Nc3ccc(C(=O)NCc4ccncc4)cc32)cc1` [GW300657X], the “Percent Control” value with ACVR2B was 100%; in the test on ACVRL1, 100%; in the test with ADCK3, 87%; in the test on ADCK4 it was 100%; in the test with AKT1, 82%; in the test on AKT2, 100%. Besides, the “Percent Control” value in the test with AKT3 was determined as 100%; in the test with ALK(C1156Y), 83%; in the test with ALK(L1196M), 82%; with ALK, 77%.
In the case of `C[C@@H](Oc1cc(-n2cnc3ccc(OC4CCN(C)CC4)cc32)sc1C(N)=O)c1ccccc1Cl` [GSK579289A], the “Percent Control” value was 60% with ACVR2B; 100% with ACVRL1; 97% in the test with ADCK3; 20% in the test with ADCK4; 100% with AKT1; 100% in the test with AKT2. For the same compound, the “Percent Control” value came out at 100% in the test with AKT3, 82% in the test on ALK(C1156Y), 81% with ALK(L1196M) and 87% in the test on ALK.
In the case of `COc1cccc(-n2ncc3c(N/N=C/c4ccncc4)ncnc32)c1` [GW784752X], the “Percent Control” value is 81% in the test on ACVR2B; 3.7% in the test with ACVRL1; 100% in the test with ADCK3; 31% with ADCK4; 100% in the test with AKT1; 100% in the test with AKT2. Besides, the “Percent Control” value was 100% with AKT3, 95% with ALK(C1156Y), 91% in the test on ALK(L1196M) and 87% in the test on ALK.
